Gal4-VP16 FLuc = VP16 counterscreen qHTS for inhibitors of ROR gamma transcriptional activity; Drosophila S2 Gal4-VP16 UAS-luciferase, luminescence, 20 h; Potency, µM (highest dose often 53.6 µM), most hits filed as inhibitors; 310,000 compounds, 3.5% hits;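 note: Gal4-VP16 expression switched on by copper sulfate through the metallothionein promoter; nearly all actives have a fitted effect of over 50% in size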
TDP1 cell CPT = qHTS for Inhibitors of human tyrosyl-DNA phosphodiesterase 1 (TDP1): qHTS in cells in presence of CPT | chicken DT40 Tdp1-/-;hTDP1 cells + 20 nM CPT, ATP luminescence, 48 h | 420,000 compounds, 12% hits | Potency, µM (highest dose often 46.2 µM), usual class: inhibitors; note: nearly all actives have a fitted effect of over 55% in size
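Cell growth measured by CellTiter-Glo luminescence after a minimum 48 h, 37 C compound exposure with 20 nM CPT in Tdp1-knockout DT40 cells stably expressing hTDP1, seeded 400/well; qHTS titration format.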
LDHA block = qHTS assay for inhibitors of human lactate dehydrogenase | L-lactate dehydrogenase A chain (Homo sapiens), P00338 | purified LDHA, NADH/diaphorase-resazurin fluorescence; stronger effect = lower value | activity change, % (values are at about 110 or 230 µM) | 480,000 compounds, 0.15% hits; in the data active = activity change below about -30%; inconclusive = mostly about -25% to -30%
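Resorufin fluorescence (ex540/em590), read at 0 and 20 min after diaphorase/resazurin addition, reports the NADH left after a 5 min room-temperature reaction of 2 nM human LDH5 with 0.06 mM NADH and 0.2 mM pyruvate.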
DT40 TDP1 no CPT = qHTS for Inhibitors of human tyrosyl-DNA phosphodiesterase 1 (TDP1): qHTS in cells in absence of CPT | 420,000 compounds, 15% hits | DT40 Tdp1-/- hTDP1 cells, no CPT, ATP luminescence, 48 h | AID 686978, 2013 | Potency, µM (series often up to 46.2 µM), actives largely listed as inhibitors; note: nearly all actives have a fitted effect of over 55% in size
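DT40 Tdp1-/-;hTDP1 cells, no CPT (DMSO vehicle only), 400 cells/well; compounds pin-transferred; ≥48 hr, 37 °C; CellTiter-Glo 30 min RT dark, luminescence read.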
RORgamma inh = qHTS for inhibitors of ROR gamma transcriptional activity | Nuclear receptor ROR-gamma (Mus musculus), P51450 | Drosophila S2 Gal4-RORgamma UAS-luciferase reporter, 20 h | 310,000 compounds, 5.4% hits | Potency, µM (doses to about 53.6 µM), most hits filed as inhibitors | AID 2551, 2010; note: nearly all actives have a fitted effect of over 60% in size
Target sequence (P51450 whole entry, looked up, the tested form may be a part): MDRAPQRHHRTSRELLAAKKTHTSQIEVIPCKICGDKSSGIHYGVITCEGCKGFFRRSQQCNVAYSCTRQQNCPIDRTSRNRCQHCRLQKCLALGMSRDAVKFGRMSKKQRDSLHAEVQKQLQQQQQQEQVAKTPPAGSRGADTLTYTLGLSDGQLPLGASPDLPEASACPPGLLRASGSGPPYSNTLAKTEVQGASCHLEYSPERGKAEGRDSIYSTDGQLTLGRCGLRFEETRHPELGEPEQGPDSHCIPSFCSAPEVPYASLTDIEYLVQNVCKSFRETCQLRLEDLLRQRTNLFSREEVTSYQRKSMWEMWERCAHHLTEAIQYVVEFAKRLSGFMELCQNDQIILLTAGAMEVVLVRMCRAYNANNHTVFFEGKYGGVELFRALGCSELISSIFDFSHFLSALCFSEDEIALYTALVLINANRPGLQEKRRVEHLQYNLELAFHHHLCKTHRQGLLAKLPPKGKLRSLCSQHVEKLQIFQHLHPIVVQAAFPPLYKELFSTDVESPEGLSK
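Luminescence from a UAS-regulated Photinus luciferase reporter in stably transfected Drosophila Schneider cells is measured; decreased signal marks ROR gamma inhibition. Fusion expression is induced by 700 uM copper sulfate for 20 hr.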
IL1B secr inh = qHTS for Inhibitors of Inflammasome Signaling: IL-1-beta AlphaLISA Primary Screen. THP-1 LPS/ATP IL-1B secretion, AlphaLISA, 16 h; stronger effect = lower value. activity change, % at 57.5 µM. 360,000 compounds, 4.7% hits. AID 743279, 2014; in the data active = activity change below about -50%; inconclusive = mostly about -30% to -49%
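THP-1 cells pretreated 1 hr with compounds (up to 57.5 uM final), then stimulated with LPS (250 ng/mL final) plus ATP (1.25 mM final); secreted IL-1B measured by AlphaLISA after 16 hr, decreased signal indicating inhibition.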
A number is an active result; . = inactive; ? = inconclusive; / = not tested or not shown; [ ] = another dose, or the depositor's remark. An excerpt weighted towards active compounds, which were near 18% of everything screened. Unless noted, calls come from the whole dose curve; as a rule, active = well fitted curve in the direction sought with a large enough effect; inconclusive = small, poorly fitted or top-dose-only effect, or another doubt; inactive = no such curve, though single readings can be large; an effect the other way counts as inactive or inconclusive.

SMILES	Gal4-VP16 FLuc	TDP1 cell CPT	LDHA block	DT40 TDP1 no CPT	RORgamma inh	IL1B secr inh
CCOC(=O)c1ccccc1NC1c2ccccc2C(=O)N1c1ccc(C)cn1 (configuration not stated)	?	?	.	18.4µM	.	.
CC(=O)Nc1ccc(NC(=O)CCCN(c2ccc(Cl)cc2)S(C)(=O)=O)cc1	/	/	.	/	/	/
O=C1N[C@H](Cc2ccccc2)COC(=O)[C@@H](Cc2ccc(F)cc2)CC/C=C/C[C@H]1CC(=O)N(CCO)Cc1ccccc1	/	18.4µM	.	?	/	?
O=C(NNc1ccccc1)Nc1cc(Cl)ccc1Cl	/	.	.	.	/	-97
Cc1cccc(NC(=O)c2nc(-c3ccccc3)oc2C)n1	/	/	.	/	/	/
O=C(COC(=O)c1nc(Cl)c(Cl)c(Cl)c1Cl)NCc1ccccc1	/	?	.	.	/	-88.8
Cc1cc(C)cc(-n2c(SCC(=O)Nc3ccccc3)nc3c(oc4ccccc43)c2=O)c1	/	15µM	.	?	/	/
Nc1nccnc1C(=O)NCc1cccc(C(F)(F)F)c1	/	/	.	/	/	/
COc1ccc(OC)c(CCNC(=O)CCC(=O)N2CCOc3ccc(C)cc32)c1	.	23.1µM	.	?	.	.
COc1ccccc1-c1coc2cc(OC(=O)c3ccc(C)cc3)ccc2c1=O	/	/	.	/	/	/
Cn1c(=O)c2sccc2n2c(CCC(=O)N3CCN(c4cccc(Cl)c4)CC3)nnc12	/	?	.	5.8µM	/	/
O=C(c1cccs1)n1nc(-c2ccccc2)nc1NCc1ccco1	.	20.6µM	.	?	?	.
O=C(NCC1COc2ccccc2O1)c1nn(Cc2ccccc2)c(=O)c2ccccc12 (configuration not stated)	/	/	.	/	/	/
COc1cc(C(C[N+](=O)[O-])c2c(C)[nH]c3ccccc23)ccc1O (configuration not stated)	.	.	.	.	.	.
Cn1ncc(Br)c1C(=O)N/N=C/c1ccc(OS(=O)(=O)c2ccccc2)cc1	?	.	.	.	?	.
O=C1CSc2ccc(C(=O)NC3CC3)cc2N1	/	/	.	/	/	/
CCOc1cccc(C(=O)Nc2ccc(NC(=O)c3ccc(Br)cc3)cc2)c1	/	.	.	.	/	/
O=C(Nc1ccc(F)cc1F)Nc1csc2ccccc12	?	?	.	23.1µM	.	-92.3
CCc1cccc(NC(=O)CCc2c(C)nc3c(c2C)c(=O)n(C)c(=O)n3C)c1	/	23.1µM	.	?	/	/
CCC(C)n1c(SCc2ccc(C(C)(C)C)cc2)nc2ccsc2c1=O (configuration not stated)	/	13µM	.	13µM	/	/
COc1ccccc1NS(=O)(=O)c1ccc2oc(SCC(=O)N3CCNC3=O)nc2c1	/	3.66µM	.	?	/	.
C/C(=N\NC(=O)c1ccccc1)c1ccccc1F	.	.	.	.	.	.
CC1(C)CC(=O)C=C(c2ccc(COC(=O)c3ccccc3)cc2)C1=O	/	.	.	?	/	.
CSCC[C@H](NC(=O)N1CCn2c1nc1ccccc12)C(=O)N1CCCCC1	.	.	.	.	.	.
O=C(c1cccc2ccccc12)C1CCCN(C(=O)CCc2cnccn2)C1 (configuration not stated)	.	?	.	8.2µM	.	.
SMILES	Gal4-VP16 FLuc	TDP1 cell CPT	LDHA block	DT40 TDP1 no CPT	RORgamma inh	IL1B secr inh
Cc1nn(Cc2ccccc2Cl)c(C)c1NC(=O)c1nc2ncccn2n1	.	13µM	.	13µM	.	.
CCc1ccc(-c2nc3c(c(=O)[nH]c(=O)n3Cc3ccccc3)n2CC2CCCO2)cc1 (configuration not stated)	/	/	.	/	/	/
O=C(O)c1cccc(Nc2nc(N3CCOCC3)nc(N3CCOCC3)n2)c1	.	?	.	.	.	.
C#CCNCc1ccc(F)cc1	/	/	.	/	/	/
COc1ccc(-c2cnc(NCc3cc4c(cc3[N+](=O)[O-])OCO4)n2C)cc1	.	25.9µM	.	13µM	.	-51.5
CC(C(=O)NC1C=CS(=O)(=O)C1)N1C(=O)/C(=C\c2ccccc2)SC1=S (configuration not stated)	?	?	.	?	.	-61.8
CCOc1cc(/C=N\NC(=O)c2ccc(C)nc2)ccc1OC(=O)c1ccc(F)cc1	.	.	.	?	.	.
OC1(c2ccc(Cl)c(Cl)c2)C[n+]2ccccc2N1Cc1ccccc1 (configuration not stated)	.	13µM	.	18.4µM	.	-84.9
CCc1ccc(NC(=S)NCC(C)(C)N2CCOCC2)cc1	/	/	.	/	/	/
CC(Oc1ccc([N+](=O)[O-])cc1Cl)C(=O)Nc1ccc(C(N)=O)cc1 (configuration not stated)	.[10 µM]	.	.	.	.	.
C/C=C/C(=O)OCc1nc2c(c(=O)[nH]c(=O)n2CCCC)n1C	/	/	.	/	/	/
c1ccc(-c2oc3ncnc(NCCN4CCOCC4)c3c2-c2ccccc2)cc1	.	?	.	?	.	-82
CS(=O)(=O)N1CCc2cc(C(=O)N3CCN(c4ccccc4)CC3)ccc21	.	?	.	?	.	.
CC(C)CNc1nnnc2c1sc1nc(N3CCOCC3)c3c(c12)CC(C)(C)SC3	.	29µM	.	?	.	.
Cc1cc(C(=O)CCl)c(C)n1-c1cccc(S(=O)(=O)N2CCOCC2)c1	.[10 µM]	1.3µM	.	2.3µM	10µM	-102
Cc1ccc(C(=O)Nc2ccc(O)c(-c3nc4cc(C)ccc4o3)c2)cc1	/	/	.	/	/	/
O=C(C[C@H]1C[C@@H]2c3cc(NC(=O)Nc4ccccc4F)ccc3O[C@@H]2[C@H](CO)O1)NCc1ccccn1	/	?	.	16µM	/	.
Cc1cccc(CCNC(=O)c2ccc3c(c2)nc2n3CCCCC2)c1	/	20.6µM	.	?	/	/
O=c1cc(-c2cccs2)oc2ccccc12	/	/	.	/	/	/
Cc1nn(Cc2cccc(Cl)c2)c(C)c1NS(=O)(=O)c1c(C)nn(C(F)F)c1C	/	/	.	/	/	/
CCCn1c(SCC(=O)N2c3ccccc3CC2C)nnc1-c1ccco1 (configuration not stated)	.	21µM	.	?	?	.
CCOCCn1ccc2c(OCC(=O)Nc3ccccc3F)cccc2c1=O	/	?	.	?	/	.

From PubChem BioAssay
